PubChem BioAssay AID1063 (University of Pittsburgh Molecular Library Screening Center, 2008)
The campaign covered roughly 200,000 compounds. About 18,000 (9%) were called active. The full list was thinned out, with actives kept by preference. A number with no mark means an inactive call. Rule as the data show it: active = inhibition above about 50%; inactive = the rest.

Assay: antileishmanial activity against promastigotes – primary screen (AID 1063);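 also: promastigotes grown with compound for 44 hours at 28 °C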
Details: Leishmania major promastigotes, resazurin fluorescence viability; at 10 µM; stronger effect = higher value

SMILES	inhibition
O=C(Nc1cccc2ccccc12)N1CCC2(CC1)OCCO2	0.77%
O=C(COC(=O)Cc1ccccc1)Nc1ccc(F)cc1	0.24%
CCOC(=O)C(O)(c1ccc(N)c(OC)c1)C(F)(F)F (stereo not given)	-13.8%
N#Cc1ccc(Cn2cc(C(=O)c3ccco3)c3ccccc32)cc1	93.3% (active)
CCN(N=Nc1nonc1OC)c1nonc1OC	0.16%
CCOCCc1c(O)[nH]c(=S)[nH]c1=O	-2.27%
O=C(NCC(c1cccnc1)N1CCN(c2ccccc2)CC1)Oc1ccccc1 (stereo not given)	86.7% (active)
COc1ccccc1N1CCN(C(CNC(=O)Oc2ccccc2)c2cccnc2)CC1 (stereo not given)	90.8% (active)
O=C(NC(c1ccc(Cl)cc1)P(=O)(Oc1ccccc1)Oc1ccccc1)OCc1ccccc1 (stereo not given)	10.2%
CC(C)Nc1nc(Cl)nc(NC(C)C)n1	24.7%
O=C(COC(=O)c1ccccc1)Nc1ccc(Cl)cc1C(=O)c1ccccc1	-3.5%
COc1ccc(NC(=O)c2cn(CCC#N)nc2-c2ccc([N+](=O)[O-])cc2)cc1	-5.27%
CN(C)P(=S)(Nc1ccccc1)C(Cl)(Cl)Cl (stereo not given)	28.1%
CCN(CC)c1ccc([N+](=O)[O-])c2cccnc12	9.8%
CCC(=NCCc1ccccc1)c1c(O)n(C2CCCCC2)c(=O)[nH]c1=O	21%
Cc1cc(C)cc(NC(=S)NC2CC3CCCC(C2)N3Cc2cccs2)c1 (stereo not given)	87.3% (active)
CCOC(=O)c1c(N)n(Cc2ccccc2)c2nc3ccccc3nc12	100% (active)
CN(C)c1ccc(/C=C2\CC3C4CC=C5CC(O)CCC5(C)C4CCC3(C)C2=O)cc1 (stereo not given)	37%
O=C(Cn1c(=O)n(CC2CS2)c2ccccc21)N1CCCCC1 (stereo not given)	2.59%
CC(C)c1ccc(OCC(=O)N2CCN(C)CC2)c(Br)c1	37.9%
CN1CCN(C(=O)COc2ccc(C(C)(C)C)cc2Br)CC1	59.9% (active)
CC1CCCCN1Cc1cccnc1 (stereo not given)	-6.9%
Cc1ccc(-c2nc3ccccc3c(=O)n2-c2ccc(Br)cn2)cc1	3.21%
c1cncc(CNCCc2c[nH]c3ccccc23)c1	22.7%
COc1ccc(CN2CCN(c3ccccc3F)CC2)c(OC)c1	9.36%

SMILES	inhibition
Cc1cccc(N2C(=O)NC(=O)/C(=C\c3cnn(-c4ccccc4)c3)C2=O)c1	-2.18%
CCCn1c(C(=O)c2ccccc2OC)nc2ccccc21	15%
CCOC(=O)C(O)(c1ccc(NC(=O)c2ccco2)c(OC)c1)C(F)(F)F (stereo not given)	73.8% (active)
Cc1cccc(-n2c(O)c(C=NC34CN5CN(CN(C5)C3)C4)c(=O)[nH]c2=O)c1	-14.4%
CN1CCN(Cc2ccccc2C(F)(F)F)CC1	0.79%
CC(C)Oc1cccc(C(=O)C2CCCN(C3CCOCC3)C2)c1 (stereo not given)	93.2% (active)
CN(C)/C=C(\C=[N+](C)C)c1[nH]ncc1[N+](=O)[O-]	-3.98%
O=C(CN1CCCCC1)Nc1ccc(Br)cc1C(=O)c1ccccc1Cl	11.2%
O=C(Cc1ccccc1[N+](=O)[O-])N1CCN(Cc2ccc3c(c2)OCO3)CC1	48%
Cc1ccnc(-n2c(C)cc(/C=C3\C(=O)NC(=S)N(C)C3=O)c2C)c1	70% (active)
CCN1CCN(c2ccc([N+](=O)[O-])cc2C#N)CC1	3.77%
COc1ccccc1N=Nc1c(O)[nH]c(=S)[nH]c1=O	-4.5%
COC(=O)N1C(c2ccccc2)C1c1ccccc1 (stereo not given)	-7.32%
OCC#CC[N+]1(CC#Cc2ccccc2)CCCC1	-1.69%
C=CCN1C(=O)C2(C(C(=O)OCC)=C(N)Oc3c2c(=O)oc2ccccc32)c2ccccc21 (stereo not given)	-6.93%
Cc1ccc(-n2c(C)cc(/C=C3\C(=O)NC(=O)N(C)C3=O)c2C)cc1C	58% (active)
Cn1c(O)c(C=NCCN2CCNCC2)c(=O)n(C)c1=O	-6.59%
N=c1ccccn1Cc1ccccc1	-0.35%
CC(C)N(CC#CCC1(O)c2ccccc2-c2ccccc21)C(C)C	2.06%
CC(C(=O)Nc1ccc(Cl)cc1Cl)N1CC=C(c2ccccc2)CC1 (stereo not given)	-2.71%
O=C1/C(=C\c2ccc3c(c2)OCO3)N2CCC1CC2	4.04%
COc1ccc(CN2C(=O)NC(=O)/C(=C\c3ccc(OC)c(OC)c3OC)C2=O)cc1	-6.27%
O=c1c2ccccc2nc(-c2ccccc2)n1-c1ccccn1	-4.66%
CSC1=NP(=S)(SC)N(C)c2nc3n(c21)CCC3 (stereo not given)	2.74%
CC(C)(C)c1ccc(OC(=O)N2CCCCC2)cc1	-10.5%

SMILES	inhibition
CN(C)C(=O)Oc1ccc(OCc2cccc[n+]2C)cc1	-6.21%
CN(C)CCCN=Cc1c(O)n(Cc2ccco2)c(=O)[nH]c1=O	-6.14%
Nc1ccc(C(=O)N/N=C2/CN3CCC2CC3)cc1	-7.96%
Cc1ccc(Cn2nnnc2CN2CCC(n3nnc4ccccc43)CC2)cc1	4.28%
C[N+]12CN3CN(CN(C3)C1)C2	93.8% (active)
CN1CCN(c2cc(N3CCNCC3)ccc2[N+](=O)[O-])CC1	44%
Cc1ccccc1N1C(=O)NC(=O)/C(=C\c2cc(C)n(C)c2C)C1=O	2.98%
COC(=O)COc1cc(C)cc2oc(=O)c3c(c12)CCCC3	-6.35%
Cc1nc2ccccn2c1P(=S)(N1CCCCC1)N1CCCCC1	97.4% (active)
COc1ccccc1N=C1SCCCN1C	-5.49%
CCCOC(=O)C1C2c3ccccc3C(c3ccccc32)C1C(=O)O (stereo not given)	-5.51%
Cc1nc2ccc(N3CCN(C)CC3)cc2nc1C	3.66%
COP(=O)(OC)C(NC(=O)c1ccc(C)cc1)C(Cl)(Cl)Cl (stereo not given)	-7.25%
CC(C)(C)[C@]1(O)C[C@@H]2OC(=O)C[C@@]23C(=O)O[C@@H]2OC(=O)[C@H](O)[C@]213	-6.51%
C=CCn1c(O)c(/C=N/N2CCOCC2)c(=O)[nH]c1=S	-4.94%
O=C(Nc1cccc(OC(=O)N2CCCCC2)c1)N1CCOCC1	0.65%
COP(=O)(NS(=O)(=O)c1ccccc1)OC	-6.48%
CCOC(=O)c1c(N)n(CCN2CCOCC2)c2nc3ccccc3nc12	24.6%
Cc1cccc(OP(=O)(Oc2cccc(C)c2)OC(c2ccccc2)C(F)(F)F)c1 (stereo not given)	57.8% (active)
c1ccc2sc(C3CCCNC3)nc2c1 (stereo not given)	31.9%
COc1ccc(C(=O)C2CCCN(Cc3ccc(C)s3)C2)cc1OC (stereo not given)	89.4% (active)
C=CCN(CC=C)C(=O)Nc1ccc(OCC)cc1	-9.24%
CC1=CC(=Cc2sc3ccccc3[n+]2C)C=C(C)O1	100% (active)
CC(=O)N(C1=NCCCS1)c1ccccc1F	-4.7%
CN(C)c1nc(N(C)C)nc(N(C#N)CCCl)n1	-4.48%
